Assay results from the supplement of paper PMC10646978.
± gives the standard deviation.

Tests used:
Conditions in all cases: modulator concentration 10 µM
[1] = tested on: RAW-Dual (murine macrophage reporter line); experiment: NF-kB reporter (SEAP) activity fold change vs agonist alone; higher = enhanced NF-kB activity
How it was run: (§1)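 RAW-Dual murine macrophage reporter cells were plated at 50 000 per well in 384-well plates, pin-transferred compound to 10 μM final, and pre-incubated for 1 hour at 37 °C before a PRR agonist was added and the cells incubated overnight. NF-κB activity was read from supernatant SEAP with QUANTI-Blue at 620 nm absorbance, and IRF activity from Lucia luciferase with QUANTI-Luc by luminescence. Each signal was expressed as fold change by dividing by the mean agonist-only control on the same plate. Two replicate plates were averaged, with errors obtained by propagation.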

[2] = tested on: RAW-Dual (murine macrophage reporter line); experiment: IRF reporter (Lucia luciferase) activity fold change vs agonist alone; higher = enhanced IRF activity
How it was run: as §1

[3] = tested on: RAW-Dual (murine macrophage reporter line); experiment: viability score (confluency relative to resting cells, overnight) (fraction); higher = more viable, active = viable (0.7 or more)
How it was run: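 Overnight exposure to 10 μM final compound was carried out on RAW-Dual macrophages in 384-well plates. IncuCyte software generated two confluency masks over all wells imaged with IncuCyte. The viability score gives confluency in relation to resting cells. A compound met the cutoff if each mask exceeded 70% of resting cells.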

[4] = agonist: CpG ODN 1826 0.5 ug/mL

Row | Compound | NF-kB reporter [1, 4] | NF-kB reporter ([1]; agonist: LPS 0.1 ug/mL) | NF-kB reporter ([1]; agonist: MPLA […]) | IRF reporter ([2]; agonist: 3'3'-cGAMP 10 ug/mL) | IRF reporter ([2]; agonist: LPS 0.1 ug/mL) | IRF reporter ([2]; agonist: MPLA […]) | viability score [3]
1 | CC(=O)N[C@H]1[C@H]([C@H](O)[C@H](O)CO)OC(C(=O)O)=C[C@@H]1NC(=N)N | 1.12 ± 0.27 | 0.945 ± 0.12 | 1.02 ± 0.066 | 0.919 ± 0.04 | 1.3 ± 0.24 | 1.08 ± 0.12 | 1.01 (active)
2 | COC(=O)C1C(=O)CC(C)(O)C(C(=O)OC)C1c1ccc2c(c1)OCO2 (stereo not drawn) | 1.03 ± 0.088 | 1.08 ± 0.081 | 0.958 ± 0.085 | 1 ± 0.038 | 1.57 ± 0.16 | 1.14 ± 0.11 | 0.989 (active)
3 | CC(O)c1cn(-c2cccc(C(F)(F)F)c2)nn1 (stereo not drawn) | 1.05 ± 0.35 | 1.16 ± 0.072 | 1.04 ± 0.078 | 0.861 ± 0.038 | 1.15 ± 0.12 | 1.23 ± 0.17 | 1 (active)
4 | O=C(CCc1ccc(O)cc1)c1c(O)cc(O)cc1OC1OC(CO)C(O)C(O)C1O (stereo not drawn) | 1.37 ± 0.33 | 0.943 ± 0.047 | 0.963 ± 0.072 | 0.961 ± 0.066 | 0.98 ± 0.18 | 1.02 ± 0.14 | 1.01 (active)
5 | CN(C)CCN(Cc1ccccc1)Cc1cc(Cl)cc(Cl)c1O | 0.799 ± 0.063 | 0.918 ± 0.081 | 0.996 ± 0.086 | 0.947 ± 0.058 | 1.29 ± 0.074 | 1.32 ± 0.12 | 1.01 (active)
6 | O=[N+]([O-])c1ccc2nc(Cl)sc2c1 | 1.71 ± 0.13 | 0.49 ± 0.039 | 0.338 ± 0.032 | 0.159 ± 0.02 | 0.223 ± 0.083 | 0.0921 ± 0.025 | 0.638 (inactive)
7 | Cl.NCCCC(N)(C(=O)O)C(F)F.O (stereo not drawn) | 1.06 ± 0.25 | 1.09 ± 0.065 | 1.2 ± 0.18 | 0.922 ± 0.035 | 1.3 ± 0.15 | 1.19 ± 0.15 | 0.994 (active)
8 | CCC(C)(C)C(=O)OC1CC(C)C=C2C=CC(C)C(CCC3CC(O)CC(=O)O3)C21 (stereo not drawn) | 1.65 ± 0.13 | 1.56 ± 0.11 | 1.91 ± 0.18 | 0.43 ± 0.014 | 0.918 ± 0.087 | 0.524 ± 0.11 | 0.912 (active)
9 | O=C1CCCc2[nH]ccc21 | 1.03 ± 0.12 | 1.03 ± 0.11 | 1.01 ± 0.092 | 1.02 ± 0.084 | 1.04 ± 0.094 | 0.998 ± 0.21 | 0.999 (active)
10 | FC(F)(F)c1nnc2ccc(NC3CCN(c4ncnc5c4CCCC5)CC3)nn12 | 1.19 ± 0.096 | 1.52 ± 0.13 | 1.79 ± 0.13 | 1.17 ± 0.086 | 1.46 ± 0.091 | 1.4 ± 0.18 | 0.972 (active)
11 | CCc1c(C)c2ccc(OCC(C)=O)c(C)c2oc1=O | 0.936 ± 0.21 | 0.984 ± 0.098 | 0.938 ± 0.098 | 0.942 ± 0.068 | 1.27 ± 0.3 | 1.2 ± 0.13 | 0.991 (active)
12 | Cc1cnc2c(c1N1CCC(Cc3ccccc3)CC1)c(=O)n(C)c(=O)n2C | 0.97 ± 0.06 | 1.08 ± 0.084 | 0.996 ± 0.051 | 1.06 ± 0.044 | 1.01 ± 0.088 | 1.07 ± 0.26 | 0.999 (active)
13 | O=[N+]([O-])c1cc(C(O)(C(F)(F)F)C(F)(F)F)cc([N+](=O)[O-])c1Cl | 1.07 ± 0.085 | 1.03 ± 0.072 | 0.972 ± 0.091 | 0.706 ± 0.029 | 1.22 ± 0.17 | 0.97 ± 0.085 | 0.996 (active)
14 | Cc1ccc(OCC(=O)NN=Cc2cc(Br)cc(Br)c2O)c([N+](=O)[O-])c1 | 0.928 ± 0.071 | 0.908 ± 0.11 | 1.08 ± 0.17 | 1.01 ± 0.073 | 1.33 ± 0.26 | 1.47 ± 0.33 | 1.02 (active)
